According to the supplement of paper PMC9694430:
Structures can show the parent of a compound that is named as a salt.

Tests used:
Assay in all cases: thermal shift delta Tm vs DMSO control; higher = stronger stabilization (binding)
Settings in all cases: 12.5 µM; protein concentration 2 µM
LOC_OS02G45750-cb003 = system: LOC_OS02G45750-cb003
Method in brief: (§1)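 Purified, E. coli-expressed rice kinase domain constructs were tested by differential scanning fluorimetry in 96-well plates: 19.5 μl of 2 μM kinase in 100 mM potassium phosphate pH 7.5, 150 mM NaCl, 10% glycerol, 5 × SYPRO Orange, plus compound in DMSO. Fluorescence was read from 25°C to 95°C at 0.05°C/s. Melting temperatures came from Boltzmann fits, and the shift is the triplicate mean relative to protein with DMSO alone.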

LOC_OS02G54510-cb004 = system: LOC_OS02G54510-cb004
Method in brief: as §1

LOC_OS03G04050-cb001 = system: LOC_OS03G04050-cb001
Method in brief: as §1

LOC_OS03G12390-cb001 = system: LOC_OS03G12390-cb001
Method in brief: as §1

LOC_OS03G27990-cb004 = system: LOC_OS03G27990-cb004
Method in brief: as §1

LOC_OS03G50450-cb001 = system: LOC_OS03G50450-cb001
Method in brief: as §1

LOC_OS03G50810-cb003 = system: LOC_OS03G50810-cb003
Method in brief: as §1

LOC_OS04G35114-cb001 = system: LOC_OS04G35114-cb001
Method in brief: as §1

LOC_OS04G38480-cb003 = system: T1, LOC_OS04G38480-cb003
T1 sequence (whole entry): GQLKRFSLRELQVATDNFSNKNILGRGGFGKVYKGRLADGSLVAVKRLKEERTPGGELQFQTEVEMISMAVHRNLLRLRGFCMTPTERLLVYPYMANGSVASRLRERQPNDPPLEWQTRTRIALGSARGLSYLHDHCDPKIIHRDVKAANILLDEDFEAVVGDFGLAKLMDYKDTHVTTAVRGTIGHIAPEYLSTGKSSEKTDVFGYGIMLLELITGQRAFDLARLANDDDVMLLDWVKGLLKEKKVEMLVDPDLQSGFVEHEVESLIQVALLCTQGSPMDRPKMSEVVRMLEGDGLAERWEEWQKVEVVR
Method in brief: as §1

LOC_OS04G41100-cb001 = system: T2, LOC_OS04G41100-cb001
T2 sequence (whole entry): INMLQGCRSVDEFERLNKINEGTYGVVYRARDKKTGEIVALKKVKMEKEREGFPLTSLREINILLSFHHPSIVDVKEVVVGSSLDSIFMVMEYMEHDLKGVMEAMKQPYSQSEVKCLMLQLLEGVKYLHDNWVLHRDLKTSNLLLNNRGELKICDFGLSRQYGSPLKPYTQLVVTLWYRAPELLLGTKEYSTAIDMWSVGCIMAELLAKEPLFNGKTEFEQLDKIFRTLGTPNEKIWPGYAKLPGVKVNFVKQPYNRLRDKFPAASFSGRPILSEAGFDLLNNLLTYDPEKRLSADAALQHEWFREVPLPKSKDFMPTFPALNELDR
Method in brief: as §1

LOC_OS04G57630-cb004 = system: LOC_OS04G57630-cb004
Method in brief: as §1

LOC_OS05G07850-cb002 = system: LOC_OS05G07850-cb002
Method in brief: as §1

LOC_OS05G16824-cb004 = system: LOC_OS05G16824-cb004
Method in brief: as §1

LOC_OS05G28520-cb001 = system: LOC_OS05G28520-cb001
Method in brief: as §1

LOC_OS05G30820-cb001 = system: LOC_OS05G30820-cb001
Method in brief: as §1

LOC_OS05G43570-cb004 = system: LOC_OS05G43570-cb004
Method in brief: as §1

LOC_OS06G16330-cb003 = system: LOC_OS06G16330-cb003
LOC_OS06G16330-cb003, sequence (as listed by the source): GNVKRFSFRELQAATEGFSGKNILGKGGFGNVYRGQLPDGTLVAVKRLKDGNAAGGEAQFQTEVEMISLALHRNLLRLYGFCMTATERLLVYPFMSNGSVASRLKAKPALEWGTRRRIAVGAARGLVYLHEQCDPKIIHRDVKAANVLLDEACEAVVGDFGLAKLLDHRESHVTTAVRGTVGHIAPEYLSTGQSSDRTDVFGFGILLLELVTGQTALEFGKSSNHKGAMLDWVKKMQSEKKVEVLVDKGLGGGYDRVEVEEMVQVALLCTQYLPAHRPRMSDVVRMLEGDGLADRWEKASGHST
Method in brief: as §1

LOC_OS06G22820-cb001 = system: T3, LOC_OS06G22820-cb001
T3 sequence (whole entry): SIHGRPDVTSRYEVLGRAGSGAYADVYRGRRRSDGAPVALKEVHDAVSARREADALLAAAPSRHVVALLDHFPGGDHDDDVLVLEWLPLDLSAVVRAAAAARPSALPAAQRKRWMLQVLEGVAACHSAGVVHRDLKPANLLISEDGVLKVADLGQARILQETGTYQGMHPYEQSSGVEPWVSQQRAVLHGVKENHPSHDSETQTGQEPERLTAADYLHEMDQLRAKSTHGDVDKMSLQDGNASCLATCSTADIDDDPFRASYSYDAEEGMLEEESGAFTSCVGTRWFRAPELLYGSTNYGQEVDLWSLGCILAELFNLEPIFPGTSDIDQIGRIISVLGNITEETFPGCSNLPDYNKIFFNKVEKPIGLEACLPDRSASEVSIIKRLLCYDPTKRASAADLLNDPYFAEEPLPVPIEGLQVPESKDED
Method in brief: as §1

LOC_OS07G06570-cb004 = system: LOC_OS07G06570-cb004
Method in brief: as §1

LOC_OS07G07230-cb001 = system: LOC_OS07G07230-cb001
Method in brief: as §1

Row | SMILES | thermal shift delta Tm (LOC_OS02G45750-cb003) | thermal shift delta Tm (LOC_OS02G54510-cb004) | thermal shift delta Tm (LOC_OS03G04050-cb001) | thermal shift delta Tm (LOC_OS03G12390-cb001) | thermal shift delta Tm (LOC_OS03G27990-cb004) | thermal shift delta Tm (LOC_OS03G50450-cb001) | thermal shift delta Tm (LOC_OS03G50810-cb003) | thermal shift delta Tm (LOC_OS04G35114-cb001) | thermal shift delta Tm (LOC_OS04G38480-cb003) | thermal shift delta Tm (LOC_OS04G41100-cb001) | thermal shift delta Tm (LOC_OS04G57630-cb004) | thermal shift delta Tm (LOC_OS05G07850-cb002) | thermal shift delta Tm (LOC_OS05G16824-cb004) | thermal shift delta Tm (LOC_OS05G28520-cb001) | thermal shift delta Tm (LOC_OS05G30820-cb001) | thermal shift delta Tm (LOC_OS05G43570-cb004) | thermal shift delta Tm (LOC_OS06G16330-cb003) | thermal shift delta Tm (LOC_OS06G22820-cb001) | thermal shift delta Tm (LOC_OS07G06570-cb004) | thermal shift delta Tm (LOC_OS07G07230-cb001)
1 | O=C(c1ccc(F)c(F)c1Nc1ccc(I)cc1F)N1CC(O)([C@@H]2CCCCN2)C1 [Cobimetinib (GDC-0973, RG7420)] | 1.13 °C | 0.05 °C | 0.77 °C | -0.17 °C | 0.68 °C | 0.95 °C | 0.43 °C | 0.76 °C | 0.54 °C | 0.19 °C | 0.22 °C | 0.2 °C | -1.19 °C | 0.07 °C | 0.47 °C | 0.39 °C | -0.17 °C | 0.43 °C | 1.59 °C | 0.43 °C
2 | CO[C@H]1C[C@@H]2CC[C@@H](C)[C@@](O)(O2)C(=O)C(=O)N2CCCC[C@H]2C(=O)O[C@H]([C@H](C)C[C@@H]2CC[C@H](n3cnnn3)[C@H](OC)C2)CC(=O)[C@H](C)/C=C(\C)[C@@H](O)[C@@H](OC)C(=O)[C@H](C)C[C@H](C)/C=C/C=C/C=C/1C [Zotarolimus(ABT-578)] | 1.04 °C | 0.46 °C | 0.79 °C | 0.05 °C | 0.77 °C | 0.89 °C | 0.33 °C | 0.66 °C | 2.27 °C | 0.4 °C | 0.76 °C | 0.65 °C | -0.34 °C | 0.87 °C | 0.57 °C | 1.17 °C | -0.09 °C | 0.92 °C | 1.43 °C | -0.08 °C
3 | COc1ccc(CC(=O)Nc2nc3c(s2)CCc2ccccc2-3)cc1OC | 1.49 °C | -0.24 °C | 0.51 °C | 0.4 °C | 0.36 °C | 0.29 °C | 0.43 °C | 0.71 °C | 1.33 °C | 0.15 °C | 0.43 °C | 1.41 °C | 2.09 °C | 0.12 °C | 0.13 °C | 0.04 °C | -0.23 °C | 0.35 °C | 1.1 °C | 0.06 °C
4 | Cc1cc(C(C)Nc2ccccc2)c2nc(N3CCOCC3)cc(=O)n2c1 (stereo not given) | -0.62 °C | 0.09 °C | 0.44 °C | -0.12 °C | 0.21 °C | 0.33 °C | -0.02 °C | 0.33 °C | 0.36 °C | 0.33 °C | -0.32 °C | 0.35 °C | -2.9 °C | 0.25 °C | 0.38 °C | 0.22 °C | 0.32 °C | 0.59 °C | 0.64 °C | 0.53 °C
5 | O=C(c1cccc(Cl)c1F)N1CCN(Cc2cccc(Nc3nccs3)n2)CC1 | 0.38 °C | 0.15 °C | 0.55 °C | 0.36 °C | 0.38 °C | 0.14 °C | 1.09 °C | 7 °C | 2.88 °C | 0.42 °C | 1.01 °C | 7.36 °C | 3.48 °C | 1.87 °C | 0.31 °C | -0.14 °C | 10.8 °C | 0.57 °C | 1.24 °C | 0 °C
6 | Cc1cc(O)c(-c2ccc([C@@H](C)CN)cc2)c2c1[nH]c(=O)c1sccc12 [OTS514 hydrochloride] | 0.87 °C | 1.1 °C | 0.44 °C | 0.55 °C | 0.52 °C | 0.04 °C | 0.85 °C | 1.39 °C | 1.65 °C | 3.58 °C | 0.19 °C | 5 °C | -0.88 °C | 0.49 °C | 0.55 °C | 0.45 °C | 1.74 °C | 0.65 °C | 1.65 °C | 0.6 °C
7 | O=C(c1ccc(Nc2nccc(-c3cc4ccccc4s3)n2)cc1)N1CCC(N2CCCC2)CC1 [IKK-16 (IKK Inhibitor VII)] | 6.42 °C | 1.74 °C | 0.22 °C | 2.55 °C | 4.05 °C | 1.23 °C | 5.04 °C | 5.32 °C | 3.88 °C | 4.91 °C | 5.63 °C | 15.2 °C | 7.99 °C | 1.89 °C | 0.77 °C | -0.31 °C | 9.02 °C | 0.14 °C | 0.72 °C | 0.03 °C
8 | Cc1cc(C)c(/C=C2\C(=O)Nc3ccccc32)[nH]1 [Semaxanib (SU5416)] | 0 °C | 0.58 °C | 0.69 °C | 4.53 °C | 1.72 °C | 2.32 °C | 2.91 °C | 6.57 °C | 2.87 °C | 0.32 °C | 0.62 °C | 6.49 °C | 8.99 °C | 0.65 °C | 0.48 °C | 0.37 °C | 6.54 °C | 0.6 °C | 1.4 °C | -0.2 °C
9 | O=C1NC(=O)C(c2cnc3ccccn23)=C1c1cn2c3c(cc(F)cc13)CN(C(=O)N1CCCCC1)CC2 | 0.77 °C | 0 °C | 0.57 °C | 4.58 °C | 0.13 °C | 0.64 °C | 0.95 °C | 1.35 °C | 1.47 °C | 1.44 °C | 0.36 °C | 5.85 °C | 3.38 °C | 1.1 °C | 0.39 °C | 0.48 °C | -0.6 °C | 1.42 °C | 2.11 °C | 0.29 °C
10 | Cc1ccc2nc(NCCN)c3ncc(C)n3c2c1 | 1.07 °C | 0.24 °C | 0.59 °C | -0.09 °C | 0.55 °C | 0.62 °C | 0.58 °C | 0.91 °C | 0.69 °C | 1.54 °C | -0.03 °C | 0.79 °C | -0.92 °C | 0.44 °C | 0.61 °C | 0.49 °C | 0.49 °C | 0.81 °C | 1.79 °C | 0.68 °C
11 | C[C@@H](N)c1ccc(C(=O)Nc2ccnc3[nH]ccc23)cc1 | 1.52 °C | 0.39 °C | 0.7 °C | 0.27 °C | 0.76 °C | 0.85 °C | 0.77 °C | 1.23 °C | 2.01 °C | 0.85 °C | 0.16 °C | 3.37 °C | -0.56 °C | 0.67 °C | 0.3 °C | 0.84 °C | 2.93 °C | 0.59 °C | 0.72 °C | -0.1 °C
12 | CO[C@@H](C(=O)N1Cc2[nH]nc(NC(=O)c3ccc(N4CCN(C)CC4)cc3)c2C1)c1ccccc1 | 6.97 °C | 0.95 °C | 0.25 °C | 4.21 °C | 0.41 °C | -0.04 °C | 3.61 °C | 4.16 °C | 2.5 °C | 1.51 °C | 2.02 °C | 6.58 °C | 5.14 °C | 0.31 °C | 0.48 °C | 0.25 °C | 7.87 °C | 2.69 °C | 0.66 °C | 0 °C
